Source: PubChem BioAssay (NCI)
This is part of a sample that, as a whole, favours compounds with a hit. Of some 83,000 tested, about 20% had one in any assay.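 Negative percent growth values reflect cell death: -40 means 40% of the cells present at the start died, and -100 means all died.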 Activity calls are given as the source filed them. The calls were made as follows: active = growth percent below 10; inactive = the rest.

Experiments:
Test in all cases: NCI-60 one-dose screen, 48 h (100 = growth as untreated, 0 = no growth, -100 = all killed)
Settings in all cases: 10 µM unless noted
[1] = test system: SK-MEL-2 melanoma
[2] = test system: EKVX NSCLC
[3] = test system: SN12C renal
[4] = test system: UO-31 renal
[5] = test system: TK-10 renal
[6] = test system: ACHN renal
[7] = test system: CAKI-1 renal
[8] = test system: A498 renal
[9] = test system: CCRF-CEM leukemia
[10] = test system: MOLT-4 leukemia

Measured: growth

N#CC1CCc2c(c(-c3ccc4nc(N)sc4c3)nc3ccc4[nH]ncc4c23)C1 (stereo not given)
inactive: [1] 51.7% | [2] 64.8% | [3] 62.5% | [4] 31.2% | [5] 41.6% | [6] 29.6% | [7] 11.3% | [9] 42.6% | [10] 17.2%
active: [8] -3.66%

CCOC(=O)C1=C(C)/C(=C\c2[nH]c(C)c(C(=O)OCC)c2C)N=C1C
active: [9] 4.69% | [10] 9.99%
inactive: [1] 85.6% | [2] 94.2% | [3] 79.1% | [4] 73.7% | [5] 108% | [6] 96.5% | [7] 85% | [8] 103%

Cn1cc(-c2csc(-c3cn(CCCN4CCOCC4)c4ccccc34)n2)c2cccnc21
inactive: [1] 91.8% | [2] 86.7% | [3] 87.2% | [4] 71% | [5] 86.9% | [6] 93.7% | [7] 92% | [8] 55.2% | [9] 62% | [10] 59.7%

O=C1c2ccccc2C(=O)C1c1ccc(Br)cc1
inactive: [1] 106% | [2] 95.6% | [3] 95.3% | [4] 82.6% | [5] 125% | [6] 97.1% | [7] 82.8% | [8] 85.5% | [9] 75.6% | [10] 101%

CCN1C(=O)N(CC)C2C1NN=c1s/c(=C3\C(=O)N(CCC(C)C)c4ccccc43)c(=O)n12 (stereo not given)
active: [8] -1.36%
inactive: [1] 60.8% | [2] 48.2% | [3] 25.2% | [4] 29.5% | [5] 79.8% | [6] 30.7% | [7] 29.9% | [9] 13.7% | [10] 20.7%

COc1cc(/C=C/C(=O)/C=C(O)/C=C/c2ccc(OC(=O)C34CC5CC(CC(C5)C3)C4)c(OC)c2)ccc1OC(=O)C12CC3CC(CC(C3)C1)C2
inactive: [1] 101% | [2] 101% | [3] 95.5% | [4] 69.3% | [5] 97% | [6] 99% | [7] 91.3% | [8] 102% | [9] 103% | [10] 116%

N#C/C(=C\c1ccc(-c2cccc(C(F)(F)F)c2)o1)c1ccccc1
inactive: [1] 98.9% | [2] 67% | [3] 90.2% | [4] 68.7% | [5] 150% | [6] 85.2% | [7] 69% | [8] 102% | [9] 97% | [10] 89.7%

COc1ccc(/C=C(/c2ccccc2)[N+](=O)[O-])c(OC)c1
active: [1] -6.4% | [3] -20.5% | [4] -97.6% | [5] -26% | [6] -72.4% | [7] -25.5% | [9] 7.93% | [10] 6.93%
inactive: [2] 36.2% | [8] 51.5%

COc1ccc(-c2nc(-c3cn(C)c4ncccc34)cs2)cc1
inactive: [3] 14.1% [100 µM] | [4] 14.4% [100 µM] | [8] 24.1% [100 µM]
active: [1] 1.08% [100 µM] | [2] -26.4% [100 µM] | [5] -21.3% [100 µM] | [6] 8.63% [100 µM] | [7] 0.0611% [100 µM] | [9] 2.08% [100 µM] | [10] 2.81% [100 µM]

c1ccc(CCNc2c3ccccc3nc3ccccc23)cc1
active: [8] -5.19%
inactive: [1] 86.3% | [2] 36.3% | [3] 33.1% | [4] 24.2% | [5] 53.2% | [6] 21.6% | [7] 30.3% | [9] 53.3% | [10] 24.6%

CSC(SC)=C(C#N)c1nc2ccccc2s1
inactive: [1] 40% | [2] 74.2% | [3] 34.9% | [4] 51.8% | [5] 112% | [6] 62.4% | [7] 55.8% | [8] 49.9% | [9] 24.7% | [10] 63.6%

CNC(C)[C@H]1CCC2C3CC=C4C(=O)[C@@H](NC(=O)C=C(C)C)CC[C@]4(C)C3CC[C@@]21C (stereo not given in full)
inactive: [1] 23.8% | [2] 24.2% | [3] 17% | [5] 60.1% | [6] 26% | [8] 56%
active: [4] -35.5% | [7] 3.96% | [9] -20% | [10] -55.8%

O=C(NNc1cnccn1)c1nc2cc(F)ccc2n2cccc12
inactive: [1] 40.8% | [2] 17.9% | [3] 13.5% | [4] 16.3% | [5] 40.5%
active: [6] 7.64% | [7] 7.11% | [8] -42.1% | [9] 4.42% | [10] 5.91%

COc1ccc(C(=O)c2cc3c(N)c(C(=O)Nc4ccccc4)sc3nc2C)cc1
inactive: [1] 54.8% | [2] 50.4% | [3] 32.1% | [4] 52.3% | [5] 65.2% | [6] 42.7% | [7] 40% | [9] 10.4% | [10] 18.3%
active: [8] -1.62%

Cc1ccc2nc(-c3ccc(C(=O)NNC(=S)Nc4ccccc4)cc3)[nH]c2c1
inactive: [1] 112% | [2] 93.2% | [3] 93.9% | [4] 89.8% | [5] 151% | [6] 99.6% | [7] 95.3% | [8] 46.6% | [9] 88.8% | [10] 83.3%

COc1ccc2[nH]cc(-c3nc(-c4c[nH]c5c(Cl)nccc45)cs3)c2c1
inactive: [1] 59.3% | [2] 62.8% | [3] 56.5% | [4] 32.4% | [5] 49.6% | [6] 16.1% | [7] 61.6% | [9] 24.7% | [10] 41.1%
active: [8] -15.3%

C=C1C(=O)O[C@H]2[C@H]1CC/C(COC(=O)/C=C\C(=O)NCc1ccc(Cn3c(=O)sn(CCCCC)c3=O)cc1)=C\CC[C@@]1(C)O[C@@H]21
active: [9] 4.56%
inactive: [1] 87.6% | [2] 98% | [3] 71% | [4] 60.7% | [5] 57.4% | [6] 46.9% | [7] 66.6% | [8] 100% | [10] 18%

CCOC(=O)C(Cc1ccc(OC)cc1)C(=O)OCC
inactive: [1] 43.4% | [2] 69.3% | [3] 40% | [4] 46.7% | [5] 46.6% | [6] 44.7% | [8] 54.5% | [9] 14.3% | [10] 37.7%
active: [7] -14.2%

CCN1C2CCC1/C(=C\c1ccc(F)cc1)C(=O)/C2=C/c1ccc(F)cc1
inactive: [1] 58.9% | [2] 57.2% | [3] 44.5% | [4] 53.6% | [5] 74.2% | [6] 48.6% | [7] 66.4% | [8] 58.7% | [9] 18.2% | [10] 13.9%

COc1cccc(/C=C/C(=O)c2cccc(Nc3nc(Nc4ccccc4)nc(Nc4ccccc4)n3)c2)c1
inactive: [1] 57.9% | [2] 78.6% | [3] 106% | [4] 56.9% | [5] 77.5% | [6] 86% | [7] 84.4% | [8] 94.7% | [9] 43.8% | [10] 58.8%

Cc1ccc(/C=C/C(=O)c2cccc(OCCCOc3cccc(C(=O)/C=C/c4ccc(C)cc4)c3)c2)cc1
inactive: [1] 105% | [2] 80% | [3] 79.6% | [4] 64% | [5] 120% | [6] 78.6% | [7] 68.1% | [8] 86.4% | [9] 73.6% | [10] 85.1%

CC(C)(C)n1cc(-c2ccnc(NCCCNS(=O)(=O)c3ccc(C(F)(F)F)cc3)c2)c(-c2cccc(F)c2)n1
inactive: [1] 93.6% | [2] 78.7% | [3] 82.8% | [4] 78% | [5] 108% | [6] 85.7% | [7] 90.3% | [8] 92.5% | [9] 73.8% | [10] 65.3%

CCCn1nc(C(=O)N(C)Cc2ccccc2)c2c1CCC(N1CCc3ccccc31)C2 (stereo not given)
inactive: [1] 106% | [2] 95.2% | [3] 98.9% | [4] 81.4% | [5] 105% | [6] 96% | [7] 86.7% | [8] 95.9% | [9] 96.6% | [10] 89.9%

CC/C(Cc1ccccc1)=C(\c1ccc(OCCCN(C)C)cc1)c1ccc(OC(=O)NCc2ccccc2)cc1
inactive: [1] 97.5% | [2] 78% | [3] 77.2% | [4] 61.5% | [5] 92.2% | [6] 97.4% | [7] 93.6% | [8] 85.2% | [9] 58.3% | [10] 45.4%

CCN(CC)CCCOc1ccc2ncnc(Nc3ccc(Oc4cccc(C(F)(F)F)c4)c(Cl)c3)c2c1
inactive: [2] 23.4% | [3] 47.1% | [5] 25.7% | [8] 21.3%
active: [1] -14.7% | [4] 0.274% | [6] -13.4% | [7] -24.4% | [9] 1.81% | [10] 0.414%

CC(=O)OC(c1ccccc1)C1CCOC1=O (stereo not given)
inactive: [1] 96.5% | [2] 78.8% | [3] 102% | [5] 92.4% | [6] 96.5% | [7] 75.2% | [8] 98.7% | [9] 109% | [10] 82.8%
active: [4] -82.3%
